# The supplement of paper PMC8975748
# Where a name gives a salt, the structure may show the parent alone.
# Tested on: Saccharomyces cerevisiae BY4741 SeMeCo community
# Experiment: z-score of subpopulation abundance vs DMSO median, subpopulation auxotrophic for HU; higher = larger share of this subpopulation than in DMSO controls
# Conditions: 10 µM; 24 h; SM minimal medium; subpopulation (auxotrophy): HU
# Description: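 Fluorescent four-plasmid SeMeCo (self-establishing metabolically cooperating S. cerevisiae BY4741 community; plasmids pH-mRuby2, pL-mWasabi, pU-eCFP, pM-TagRFP657) was grown 24 h in minimal SM medium with each Selleck FDA-approved drug at 10 µM in 384-well plates. Cells were fixed and imaged by high-content confocal microscopy. For each auxotrophic subpopulation (and the prototroph), a z-score gives the deviation from the DMSO vehicle-control population median.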
row,Structure (SMILES),z-score of subpopulation abundance
1,COc1ccc2cc3[n+](cc2c1OC)CCc1cc2c(cc1-3)OCO2 [Berberine chloride],-0.79
2,COCCCOc1ccnc(C[S+]([O-])c2nc3ccccc3[nH]2)c1C (stereo not given) [Rabeprazole],0.85
3,C=C1CCC2C(C)(CO)C(O)CCC2(C)C1CC=C1C=COC1=O (stereo not given) [Dehydroandrographolide],0.11
4,NC(=O)OCC(COC(N)=O)c1ccccc1 [Felbamate],-0.73
5,CC[C@@]1(O)C(=O)OCc2c1cc1n(c2=O)Cc2cc3cc(O)ccc3nc2-1 [(S)-10-Hydroxycamptothecin],-1.09
6,CCCN1C[C@H](C)[C@@H](O)[C@](C)(O)[C@@H](CC)OC(=O)[C@H](C)[C@@H](O[C@H]2C[C@@](C)(OC)[C@@H](O)[C@H](C)O2)[C@H](C)[C@@H](O[C@@H]2O[C@H](C)C[C@H](N(C)C)[C@H]2O)[C@](C)(O)C[C@H]1C [Gamithromycin],-0.26
7,COc1ccc2[nH]c([S+]([O-])Cc3ncc(C)c(OC)c3C)nc2c1 (stereo not given) [Omeprazole],0.46
8,NC1CCN(c2nc3c(cc2F)c(=O)c(C(=O)O)cn3-c2ccc(F)cc2F)C1 (stereo not given) [Tosufloxacin p-Toluenesulfonate Hydrate],-0.62
9,CN(C)CCc1c[nH]c2ccc(CS(=O)(=O)N3CCCC3)cc12 [Almotriptan Malate],0
10,CCOC(=O)OC(C)OC1=C(C(=O)Nc2ccccn2)N(C)S(=O)(=O)c2ccccc21 (stereo not given) [Ampiroxicam],-0.62
11,CCCSc1ccc2[nH]c(NC(=O)OC)nc2c1 [Albendazole],-0.61
12,Nc1nc2c(ncn2COC(CO)CO)c(=O)[nH]1 [Ganciclovir],-0.11
13,CC1(C)S[C@@H]2[C@H](NC(=O)[C@H](N)c3ccccc3)C(=O)N2[C@H]1C(=O)O [Ampicillin Trihydrate],-0.36
14,Nc1cc(C(Cl)=C(Cl)Cl)c(S(N)(=O)=O)cc1S(N)(=O)=O [Clorsulon],0.32
15,CC(C)(C)C1CCC(CC2=C(O)c3ccccc3C(=O)C2=O)CC1 (stereo not given) [Buparvaquone],-0.75
16,COc1ccc(CNc2nc(N3CCC[C@H]3CO)ncc2C(=O)NCc2ncccn2)cc1Cl [Avanafil],0.11
17,CCC(C)(Oc1ccc(C2(c3ccc(OC(C)(CC)C(=O)O)cc3)CCCCC2)cc1)C(=O)O (stereo not given) [Clinofibrate],0.11
18,CN1CCC[C@@H]1Cc1c[nH]c2ccc(CCS(=O)(=O)c3ccccc3)cc12 [Eletriptan HBr],-1.27
19,CCCCOc1cc(C(=O)NCCN(CC)CC)c2ccccc2n1 [Dibucaine HCl],-0.13
20,C#C[C@]1(O)CC[C@H]2[C@@H]3CCC4=CC(=O)CC[C@@H]4[C@H]3C(=C)C[C@@]21CC [Etonogestrel],0.83

row,Structure (SMILES),z-score of subpopulation abundance
1,C(=C\c1ccccc1)/CN1CCN(C(c2ccccc2)c2ccccc2)CC1 [Cinnarizine],1.5
2,Nc1ccc(/N=N/c2ccccc2)c(N)n1 [Phenazopyridine HCl],-2.46
3,COCCCN1CCC(NC(=O)c2cc(Cl)c(N)c3c2OCC3)CC1 [Prucalopride Succinate],1.07
4,Cc1cc(-n2c(=O)[nH]c(=O)n(C)c2=O)ccc1Oc1ccc(SC(F)(F)F)cc1 [Toltrazuril],0.29
5,Nc1c(CC(=O)O)cccc1C(=O)c1ccccc1 [Amfenac Sodium Monohydrate],-0.95
6,CC/C(=C(\c1ccccc1)c1ccc(OCCN(C)C)cc1)c1ccccc1 [Tamoxifen],1.39
7,CC[C@@H]1C(=O)OC[C@@H]1Cc1cncn1C [Pilocarpine HCl],-0.93
8,CCC[C@@H]1C[C@@H](C(=O)N[C@@H]([C@H]2O[C@H](SC)[C@H](O)[C@@H](O)[C@H]2O)[C@@H](C)O)N(C)C1 [Lincomycin Hydrochloride Monohydrate],0.41
9,CC(=O)OCC1=C(C(=O)O)N2C(=O)[C@@H](NC(=O)CSc3ccncc3)[C@H]2SC1 [Cephapirin Benzathine],1.01
10,CCCCCCCCCCCC(=O)O [Lauric Acid],-0.42
11,O=C(NCCN1CCOCC1)c1ccc(Cl)cc1,-1.32
12,Cc1nccn1CC1CCc2c(c3ccccc3n2C)C1=O (stereo not given) [Ondansetron Hydrochloride Dihydrate],0.2
13,COc1ccc2c(c1)c(CC(=O)OCC(=O)O)c(C)n2C(=O)c1ccc(Cl)cc1 [Acemetacin],0.77
14,CC(C)[C@H](N)C(=O)OCCOCn1cnc2c(=O)nc(N)[nH]c21 [Valaciclovir HCl],0.53
15,CCCOc1ccc2[nH]c(NC(=O)OC)nc2c1 [Oxibendazole],0.92
16,C=CC1=C(C(=O)O)N2C(=O)[C@@H](NC(=O)/C(=N\OCC(=O)O)c3csc(N)n3)[C@H]2SC1 [Cefixime],0.1
17,CN1CC2c3ccccc3Oc3ccc(Cl)cc3C2C1 (stereo not given) [Asenapine maleate],-0.59
18,CO/N=C(\C(=O)N[C@@H]1C(=O)N2C(C(=O)OC(C)OC(C)=O)=C(COC(N)=O)CS[C@H]12)c1ccco1 (stereo not given in full) [Cefuroxime axetil],0.15
19,O=C1CCc2cc(OCCCCc3nnnn3C3CCCCC3)ccc2N1 [Cilostazol],-0.16
20,N/C(=N\N=C\c1ccc(Cl)cc1)N/N=C/c1ccc(Cl)cc1 [Robenidine Hydrochoride],-0.45
